Residue numbers refer to the chain shown, from its start. Whole data set: some 16,000 sequences, median “ka relative to ugcaugu” near 0.0091, cut for the highest 2% near 0.032. The list comes from a sample in which the highest values are over-represented; it also holds similar and randomly drawn sequences.
T1: RBFOX1 RRM (Homo sapiens, UniProt Q9NWB1 109-208)
T1 sequence: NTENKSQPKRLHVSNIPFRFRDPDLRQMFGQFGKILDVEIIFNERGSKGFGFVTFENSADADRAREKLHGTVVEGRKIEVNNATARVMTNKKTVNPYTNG

B1: ACCCAGU (DNA:RNA)
RNA: GGGAGACCGGAAUUCAGAUUGUCCACCCAGUUUAAAUCCCGUCGUAGCCACCA
DNA 1: CAATCTGAATTCCGGTCTCCC
DNA 2: TGGTGGCTACGACGGGATT
B2: GCACAUG (DNA:RNA)
RNA: B1 RNA with A25G, C27A, G30U, U31G
DNA 1: CAATCTGAATTCCGGTCTCCC
DNA 2: TGGTGGCTACGACGGGATT
B3: GCAUAUG (DNA:RNA)
RNA: B1 RNA with A25G, C27A, C28U, G30U, U31G
DNA 1: CAATCTGAATTCCGGTCTCCC
DNA 2: TGGTGGCTACGACGGGATT
B4: GCGCAUC (DNA:RNA)
RNA: B1 RNA with A25G, C27G, G30U, U31C
DNA 1: CAATCTGAATTCCGGTCTCCC
DNA 2: TGGTGGCTACGACGGGATT
B5: GCGCGCA (DNA:RNA)
RNA: B1 RNA with A25G, C27G, A29G, G30C, U31A
DNA 1: CAATCTGAATTCCGGTCTCCC
DNA 2: TGGTGGCTACGACGGGATT
B6: GUCCGUC (DNA:RNA)
RNA: B1 RNA with A25G, C26U, A29G, G30U, U31C
DNA 1: CAATCTGAATTCCGGTCTCCC
DNA 2: TGGTGGCTACGACGGGATT
B7: GCAUGUG (DNA:RNA)
RNA: B1 RNA with A25G, C27A, C28U, A29G, G30U, U31G
DNA 1: CAATCTGAATTCCGGTCTCCC
DNA 2: TGGTGGCTACGACGGGATT
B8: AUGUGUG (DNA:RNA)
RNA: B1 RNA with C26U, C27G, C28U, A29G, G30U, U31G
DNA 1: CAATCTGAATTCCGGTCTCCC
DNA 2: TGGTGGCTACGACGGGATT
B9: GCGCAUG (DNA:RNA)
RNA: B1 RNA with A25G, C27G, G30U, U31G
DNA 1: CAATCTGAATTCCGGTCTCCC
DNA 2: TGGTGGCTACGACGGGATT
B10: GCAUGUC (DNA:RNA)
RNA: B1 RNA with A25G, C27A, C28U, A29G, G30U, U31C
DNA 1: CAATCTGAATTCCGGTCTCCC
DNA 2: TGGTGGCTACGACGGGATT
B11: CAAUGUA (DNA:RNA)
RNA: GGGAGACCGGAAUUCAGAUUGUCCCAAUGUAUUAAAUCCCGUCGUAGCCACCA
DNA 1: CAATCTGAATTCCGGTCTCCC
DNA 2: TGGTGGCTACGACGGGATT
B12: CUCAACC (DNA:RNA)
RNA: B1 RNA with A25C, C26U, C28A, G30C, U31C
DNA 1: CAATCTGAATTCCGGTCTCCC
DNA 2: TGGTGGCTACGACGGGATT
B13: GAUGAAG (DNA:RNA)
RNA: B1 RNA with A25G, C26A, C27U, C28G, G30A, U31G
DNA 1: CAATCTGAATTCCGGTCTCCC
DNA 2: TGGTGGCTACGACGGGATT
B14: ACGCGCU (DNA:RNA)
RNA: B1 RNA with C27G, A29G, G30C
DNA 1: CAATCTGAATTCCGGTCTCCC
DNA 2: TGGTGGCTACGACGGGATT
B15: GAGAGCU (DNA:RNA)
RNA: B11 RNA with C25G, A27G, U28A, U30C, A31U
DNA 1: CAATCTGAATTCCGGTCTCCC
DNA 2: TGGTGGCTACGACGGGATT
B16: ACGUGAA (DNA:RNA)
RNA: B11 RNA with C25A, A26C, A27G, U30A
DNA 1: CAATCTGAATTCCGGTCTCCC
DNA 2: TGGTGGCTACGACGGGATT
B17: CGUCAAG (DNA:RNA)
RNA: B1 RNA with A25C, C26G, C27U, G30A, U31G
DNA 1: CAATCTGAATTCCGGTCTCCC
DNA 2: TGGTGGCTACGACGGGATT
B18: CCUGCAA (DNA:RNA)
RNA: B11 RNA with A26C, A27U, U28G, G29C, U30A
DNA 1: CAATCTGAATTCCGGTCTCCC
DNA 2: TGGTGGCTACGACGGGATT
B19: CUGAAUC (DNA:RNA)
RNA: B11 RNA with A26U, A27G, U28A, G29A, A31C
DNA 1: CAATCTGAATTCCGGTCTCCC
DNA 2: TGGTGGCTACGACGGGATT
B20: UGAUUGU (DNA:RNA)
RNA: B1 RNA with A25U, C26G, C27A, C28U, A29U
DNA 1: CAATCTGAATTCCGGTCTCCC
DNA 2: TGGTGGCTACGACGGGATT
B21: UGAAUGU (DNA:RNA)
RNA: B1 RNA with A25U, C26G, C27A, C28A, A29U
DNA 1: CAATCTGAATTCCGGTCTCCC
DNA 2: TGGTGGCTACGACGGGATT
B22: UGAAAUG (DNA:RNA)
RNA: B11 RNA with C25U, A26G, U28A, G29A, A31G
DNA 1: CAATCTGAATTCCGGTCTCCC
DNA 2: TGGTGGCTACGACGGGATT
B23: CCCUGAA (DNA:RNA)
RNA: B11 RNA with A26C, A27C, U30A
DNA 1: CAATCTGAATTCCGGTCTCCC
DNA 2: TGGTGGCTACGACGGGATT
B24: CUGAAUG (DNA:RNA)
RNA: B11 RNA with A26U, A27G, U28A, G29A, A31G
DNA 1: CAATCTGAATTCCGGTCTCCC
DNA 2: TGGTGGCTACGACGGGATT

Target: T1, RBFOX1 RRM
Assay: EMSA; HiTS-Eq, 1 nM pool, 10 min; buffer printed only for the single-RNA assays: 10 mM Tris pH 7.5, 150 mM NaCl, 3.4 mM EDTA, 0.001% NP-40, 30 C
Conditions: tags: His6 N-terminal (pET28a); label: 5' 32P
Outline: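 Purified wild-type or mutant RbFox RRM at increasing concentrations was equilibrated with 1 nM of 5′-radiolabelled RNA carrying 7 randomized nucleotides for 10 min in 50 µL. Unbound RNA was separated by 8% native PAGE and sequenced. Relative association constants came from read-count changes of each RNA species compared with the control reaction, normalised to the cognate motif.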

Binder | binding signal
B1 | 0.00233 KA relative to UGCAUGU
B2 | 0.0141 KA relative to UGCAUGU
B3 | 0.00982 KA relative to UGCAUGU
B4 | 0.0246 KA relative to UGCAUGU
B5 | 0.0238 KA relative to UGCAUGU
B6 | 0.0149 KA relative to UGCAUGU
B7 | 0.8 KA relative to UGCAUGU
B8 | 0.0208 KA relative to UGCAUGU
B9 | 0.843 KA relative to UGCAUGU
B10 | 0.689 KA relative to UGCAUGU
B11 | 0.00174 KA relative to UGCAUGU
B12 | 0.000946 KA relative to UGCAUGU
B13 | 0.0183 KA relative to UGCAUGU
B14 | 0.00889 KA relative to UGCAUGU
B15 | 0.016 KA relative to UGCAUGU
B16 | 0.00505 KA relative to UGCAUGU
B17 | 0.0065 KA relative to UGCAUGU
B18 | 0.00899 KA relative to UGCAUGU
B19 | 0.00905 KA relative to UGCAUGU
B20 | 0.0253 KA relative to UGCAUGU
B21 | 0.0386 KA relative to UGCAUGU
B22 | 0.0128 KA relative to UGCAUGU
B23 | 0.00426 KA relative to UGCAUGU
B24 | 0.0348 KA relative to UGCAUGU
